Source: PubChem (National Center for Advancing Translational Sciences (NCATS))
TGFb inhibitor – qHTS for Inhibitors of TGF-b; HepG2 CAGA-GFP TGF-b/SMAD3 reporter, GFP fluorescence, 18 h; TGF-beta stimulated, 500 pg/mL final; Potency, µM (top dose mostly 46.1 µM), for the others: top-dose activity, negative = inhibition, actives largely listed as inhibitors; 410,000 tested, 1.2% active; AID 588855, 2011; also: % is scaled to controls: 0 for no effect and ±100 for the full control effect; nearly all actives have a fitted effect of over 65% in size
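HEPG2 CAGA-GFP reporter cells (1000/well, DMEM with 1% FBS) received compounds, then recombinant TGF-beta at 500 pg/mL final for 18 hours at 37 degrees C. Per-cell GFP summed per well was normalised to unstimulated and stimulated DMSO controls before curve fitting.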
A549 tox – Nrf2 qHTS screen for inhibitors: counterscreen for cytotoxicity. A549 ARE-Fluc cells, CellTiter-Fluor viability, 18-24 h. Potency, µM (highest dose often 46 µM), without a hit: at the highest dose activity change, negative = cytotoxicity, actives largely listed as inhibitors. 390,000 tested, 0.16% active. AID 504648, 2011; also: % is scaled to controls: 0 for no effect and ±100 for the full control effect
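A549 ARE_Fluc cells in 5% FBS OPTI-MEM were exposed to compounds in concentration-response for 18-24 h at 37 deg C. Viability was read by CellTiter-Fluor fluorescence (Ex 405/Em 525) after 30 min, before the luciferase read.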
HepG2 tox – qHTS for Inhibitors of TGF-b: Cytotox Counterscreen | HepG2 CAGA-GFP viability, ATP luminescence, 18 h | Potency, µM (highest dose often 46.1 µM), for inactives: at the top dose activity change, negative = cytotoxicity, most hits filed as cytotoxic | 410,000 tested, 0.76% active | AID 588856, 2011
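CellTiter-Glo luminescence gave cytotoxicity after 18 hours at 37 degrees C. The cells were HepG2 CAGA-GFP in 1% FBS DMEM, stimulated with 500 pg/mL TGF-beta after compound addition. %Activity was normalised to no-cell wells (complete cell-killing) and DMSO (no toxicity), and curves were fitted and classified.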
Nrf2 activator – qHTS of Nrf2 Activators; AREc32 ARE-luciferase reporter (MCF7-derived line), luminescence, 24 h; Potency, µM (highest dose often 46.1 µM), inactives show at the highest dose activation, usual class: activators; 410,000 tested, 0.31% active; AID 624171, 2012; also: % of control where 0% means no effect; nearly all actives have a fitted effect of over 65% in size
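ARE-driven firefly luciferase activity in AREc32 cells measured after a 24 hr compound exposure at 37 deg C, using Steady-Glo reagent and a 30 min room-temperature hold.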
Nrf2 inh – Nrf2 qHTS screen for inhibitors. A549 ARE-Fluc reporter, luciferase luminescence, 18-24 h. Potency, µM (series often up to 46 µM), for the others: at the highest dose activity change, negative = inhibition, usual class: inhibitors. 360,000 tested, 2.1% active; also: % is scaled to controls: 0 for no effect and ±100 for the full control effect; nearly all actives have a fitted effect of over 60% in size
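Nrf2 function is reported as luminescence of an ARE-controlled luciferase in A549 cells. Compounds were tested at several concentrations, and a CellTiter-Fluor read on the same wells flagged cytotoxicity.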
* hit, by the source's call; u = inconclusive; x = no result given. The list is not random: actives were taken first. Their share in the collection is about 3.6%. Calls follow the shape of the dose curve; as a rule, active = well fitted curve in the direction sought with a large enough effect; inconclusive = small, poorly fitted or top-dose-only effect, or another doubt; inactive = no such curve, though single readings can be large; an effect the other way counts as inactive or inconclusive. Potency is read from the fitted curve at half-maximal effect.

SMILES | TGFb inhibitor | A549 tox | HepG2 tox | Nrf2 activator | Nrf2 inh
CCOC(=O)C(=CNc1cc(OC)ccc1-n1cccc1)C(=O)OCC | -29% | -10% | -111% | 2% | u
CCN(Cc1ccccc1)S(=O)(=O)c1cc(C(=O)NCC2CCCCC2)ccc1OC | u | -22% | -9% | 0% | 12µM*
N#Cc1c2n(c3c(=O)n(Cc4ccccc4Cl)cnc13)CCCC2 | 23% | 5% | -26% | 0% | x
Cc1ccc(C)c(N2N=C(C(=O)Nc3ccccc3N3CCOCC3)CCC2=O)c1 | 14% | -16% | -5% | 0% | -9%
COc1ccc(S(=O)(=O)N(C)C[C@@H]2Oc3ccc(NS(C)(=O)=O)cc3C(=O)N([C@@H](C)CO)C[C@H]2C)cc1 | 0% | 2% | -10% | 0% | -3%
COc1ccc(CC(=O)Nc2ccc(-c3cn4cccc(C)c4n3)cc2)cc1OC | -11% | 2% | 2% | 7% | 7.3µM*
CCN(CC)CCN(C(=O)c1ccc(C(=O)c2ccccc2)cc1)c1nc2cc3c(cc2s1)OCO3 | -2% | 8% | -8% | -1% | -8%
COc1ccc(-c2cc(C(=O)Nc3sc4c(c3C#N)CCCC4)c3ccccc3n2)cc1 | -18% | -7% | -18% | 3% | -3%
Cc1cc(NC(=O)CSc2nc3c(cnn3-c3cccc(Cl)c3)c(=O)[nH]2)no1 | 13% | -4% | 0% | 4% | -25%
Oc1cccc(C(Nc2nccs2)c2ccc3cccnc3c2O)c1 (stereo unspecified) | 14µM* | -23% | -26% | 0% | 16µM*
Cc1cccc(NC(=O)CCc2c(C)nc3c(c(C)nn3C(C)(C)C)c2C)c1C | -10% | -9% | -9% | 0% | 18µM*
O=C(c1ccco1)N1CCN(C(=O)C2CCCN(S(=O)(=O)Cc3ccccc3)C2)CC1 (stereo unspecified) | 0% | -1% | 1% | 0% | -11%
O=C1/C(=C\c2ccco2)NC(=S)N1c1ccccc1 | -21% | -5% | -21% | 8.9µM* | u
Cc1ccccc1Sc1ncnc2onc(C)c12 | u | 0% | -2% | u | x
O=C(Nc1nc(-c2ccncc2)cs1)C1c2ccccc2Oc2ccccc21 | -47% | u | -17% | 4% | 15µM*
CCCC(=O)Nc1ccccc1NC(=O)CN(C)S(=O)(=O)c1ccc(C)cc1 | -7% | -13% | 13µM* | 0% | -1%
CC(=O)Nc1nc2n(n1)C(c1ccc(F)cc1)C=C(c1ccc(Cl)cc1)N2 (stereo unspecified) | -8% | 12% | -39% | 0% | 3%
CCC(=O)Nc1nc(-c2ccc3c(c2)OCCO3)cs1 | -1% | 16% | -30% | 0% | u
CCC(C)C(=O)Nc1nc(C)c(-c2csc(Nc3cc(Cl)ccc3OC)n2)s1 (stereo unspecified) | -2% | -4% | -27% | 0% | 8.2µM*
COc1ccc(N2CCN(CCNS(=O)(=O)c3cccc4nsnc34)CC2)cc1 | 19% | 2% | 12% | 0% | -20%
COc1ccc(-c2ccc3oc(-c4ccc(OC)cc4)c(C#CCO)c3c2)cc1 | u | -15% | -55% | 3% | 8.2µM*
COc1ccc(C(=O)COC(=O)CCS(=O)(=O)c2ccc(C)cc2)c(OC)c1 | 0% | 1% | -2% | 0% | 1%
O=C(Nc1ccc(Cl)cc1)C1CCN(C(=O)NC2CCCCC2)CC1 | 2% | -4% | -21% | 0% | -23%
CC(C)N1CCN(Cc2ccc(OCc3ccccc3)cc2)CC1CCO (stereo unspecified) | -24% | 16% | 2µM* | 6% | 6%
COc1ccc(/C(C)=N/NC(=O)c2nnn(-c3nonc3N)c2CN(C)c2ccccc2)cc1 | 5% | -13% | 9% | 0% | 16µM*
SMILES | TGFb inhibitor | A549 tox | HepG2 tox | Nrf2 activator | Nrf2 inh
COc1cccc(NC(=O)CNC(=O)c2ccccc2)c1 | 12% | -16% | 0% | -1% | 7%
Cc1[nH]c2ccccc2c1C1(O)C(=O)N(Cc2ccccc2Cl)c2ccccc21 (stereo unspecified) | u | -7% | -104% | 5% | 11%
CCCOc1ccc(C(=O)NNC(=S)NC(=O)CC)cc1 | -23% | u | -10% | 0% | 4.6µM*
O=C(O)c1cc(O)c2c(c1)[C@@H]([C@H]1c3cc(C(=O)O)cc(O)c3C(=O)c3c(O[C@@H]4O[C@H](CO)[C@@H](O)[C@H](O)[C@H]4O)cccc31)c1cccc(OC3O[C@H](CO)[C@@H](O)[C@H](O)[C@H]3O)c1C2=O (stereo partly specified) | 11µM* | -9% | -39% | -1% | -18%
C[C@@H]1CC=C[C@H]2[C@H]1C(=O)N(Cc1ccccc1)[C@H]2c1ccc(-c2ccoc2)cc1F | u | -6% | -22% | 0% | -17%
CCn1c(N)nc2c1c(=O)n(C)c(=O)n2C | 3% | 0% | 3% | 0% | 4%
COc1ccc([N+](=O)[O-])cc1NC(=S)NC(NC(=O)C(c1ccccc1)c1ccccc1)C(Cl)(Cl)Cl (stereo unspecified) | 4.5µM* | u | -29% | 0% | 15µM*
Cc1cc(NCc2ccccc2)n2ncc(-c3ccccc3)c2n1 | 20% | 2% | 3% | 3% | u
CCCCOC(=O)c1ccc(NC(=O)C(=O)NCc2ccncc2)cc1 | 5% | -3% | 16% | 2% | -10%
O=C(Nc1ccc2c(c1)CCCN2C(=O)c1cccs1)c1c(F)cccc1Cl | 3% | -16% | -22% | 4% | 26µM*
Cc1ccccc1C(=O)NC(=S)Nc1ccc(S(=O)(=O)N2CCN(C)CC2)cc1 | -6% | 15% | -4% | 0% | x
COc1ccc(C2c3ccc4ccccc4c3Oc3ncn(CCO)c(=N)c32)cc1OC (stereo unspecified) | -4% | -23% | 0% | 0% | u
O=C(COc1ccc(Cl)cc1)Nc1ccc(Cl)cn1 | -7% | -1% | -15% | 2% | u
Clc1ccccc1-c1nnc(SCc2nc(-c3ccccc3)no2)n1-c1ccccc1 | u | -29% | -28% | -1% | 15µM*
COc1ccc2nc(C)cc(N/N=C/c3ccc(F)cc3)c2c1 | 4µM* | -9% | 5µM* | -1% | 1%
CC1=CC(=O)C=C(C)C1=NOC(=O)/C=C\c1ccccc1 | -2% | 8% | -3% | 14% | -3%
CC(C)CNS(=O)(=O)c1ccc(CCC(=O)N2CCN(c3ccccc3)CC2)cc1 | 14% | u | 0% | 2% | 10µM*
S=C(NC1CC2CCC1C2)N1CCN(c2cccc(Cl)c2)CC1 (stereo unspecified) | u | -10% | -34% | 3% | 16µM*
O=C(Cn1ncc2c3ccccc3n(Cc3ccccc3)c2c1=O)N1CCN(c2ncccn2)CC1 | -14% | -4% | -7% | 0% | 16µM*
